According to PubChem BioAssay AID588398 (Broad Institute, 2011):
In all, about 1,200 compounds went through this assay and about 110 (9.2%) were called active. Not shown: some 8% with an inconclusive outcome.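 The calls were made as follows: active = pathway reporter half-maximal dose under half the control reporter's, or control reporter unaffected while pathway reporter is inhibited; inconclusive = either signal flat at 30 to 70% inhibition or poorly fitted; inactive = the rest.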 Only a sample is shown. Results with a measured potency or affinity are listed apart.

assay: LMP1 TES1 pathway selectivity over dsRED control – imaging, HEK293T, dual-color eGFP/dsRED, cherry-picks, selectivity assay for LMP1 NF-kB inhibitor project, dose response (AID 588398); settings: 48 h; HEK293T Tet-On dsRED counter-screen channel, at 19.5 µM (top of the series); activity change, negative = inhibition: at the top concentration;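 also: 0% = median of neutral control wells and -100% = median of MG132 positive control wells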

Compound	activity change, negative = inhibition	outcome
Cc1ccc(C)c(S(=O)(=O)N2CCN(CC(=O)N3CCc4ccccc4C3)CC2)c1	4.86% (inactive)	
CCOc1ccc(OCC(=O)Nc2nccs2)cc1	3.42% (inactive)	
O=C(c1ccc(COc2ccccc2Cl)o1)N1CCCC1	26.2% (inactive)	
Cc1cc(C)n2nc(CC(=O)NC3CCCCCC3)nc2n1	-3.96% (inactive)	
CCOC(=O)c1cn2nc(N3CCCCC3)ccc2n1	-16.5% (inactive)	
COc1ccc(CCC(=O)Nc2ccc(C)c([N+](=O)[O-])c2)cc1	-3.49% (inactive)	
O=C(C=C1SCCS1)/C=C/c1ccco1	-8.35% (inactive)	
Cc1ccccc1Cn1c(O)c(N=NC(=S)Nc2ccccc2F)c2ccccc21	11.9% (inactive)	
CCc1ccc(C(=O)COC(=O)c2cccc(N3C(=O)c4c(C)nc5ccccc5c4C3=O)c2)cc1	239% (inactive)	
COc1cc(/C=N/NC(=S)Nc2cccc(C(=O)O)c2)ccc1O	4.99% (inactive)	
O=C(Nc1ccc(C(=O)N2CCOCC2)cc1)Nc1cccc(C(F)(F)F)c1	-84.7% (inactive)	
O=C(NC1=NCCS1)c1cc2ccccc2o1	-20.6% (inactive)	
COc1cc2c(cc1OC)-c1cc(Nc3ccc4c(c3)OCCO4)nc(=O)n1CC2	3.53% (inactive)	
COc1ccccc1-n1c(-c2ccccc2)n[nH]c1=S	-2.33% (inactive)	
COc1ccc(/C(CC2OC(=O)c3ccccc32)=N\NC(N)=O)cc1 (stereo not given)	9.72% (inactive)	
COc1ccc(N/N=C/c2c(C(=O)O)ccc3ccccc23)cc1	-82.7% (inactive)	
COc1ccccc1C=NN=Cc1ccccc1O	11.8% (inactive)	
O=C(Nc1ccc(F)c(F)c1)C1CCCCC1	-0.709% (inactive)	
CC[C@]1(C(=O)OC)[C@H]2C(=O)N(Cc3ccccc3)C(=O)[C@H]2[C@H]2CN=C(SCc3ccc(Cl)cc3)N21	-97.1% (inactive)	
CCCSc1ccc([C@@H]2[C@H]3C(=O)N(C)C(=O)[C@H]3[C@]3(C(=O)OC)CCCN23)cc1OC	2.29% (inactive)	
COc1ccc(-n2c(C)c(C(C)=O)c3cc(OC(C)=O)ccc32)cc1	-87.7% (inactive)	
COc1ccc(S(=O)(=O)N2CCC(C(=O)NC3CC3)CC2)cc1OC	2.11% (inactive)	

Compound	activity change, negative = inhibition	outcome
O=C(C1CCCCC1)N1CCN(c2ccnc3cc(Cl)ccc23)CC1	-8.83% (inactive)	
C[n+]1c2n(c3ccccc31)N=C(c1cc(C(C)(C)C)c(O)c(C(C)(C)C)c1)CS2	-79% (inactive)	
CC(=NNc1nc2ccccc2s1)c1ncccn1	-99.9% (inactive)	
CC(=NNc1nc2ccccc2o1)c1ncccn1	-91.1% (inactive)	
Brc1cccc(-c2cnco2)c1	18.5% (inactive)	
COc1ccccc1NC(=O)C(=O)N/N=C(\C)CC(=O)Nc1ccccc1C(F)(F)F	7.02% (inactive)	
COc1ccc(NC(=O)Cn2nnc(C(=O)NCc3ccccc3)c2N)c(OC)c1	114% (inactive)	
COC(=O)c1cccc(COC(=O)c2ccccc2NC(=O)c2ccco2)c1	0.293% (inactive)	
Cn1c(=O)c2c(nc(NCc3ccco3)n2C/C=C/c2ccccc2)n(C)c1=O	-18.9% (inactive)	
O=C(CCS(=O)(=O)c1ccccc1)Nc1nccs1	-25.5% (inactive)	
Oc1c(N=NC(=S)Nc2ccccc2F)c2ccccc2n1Cc1cccc(Cl)c1	19.5% (inactive)	
CCCCCCNC(=O)O[C@]12C[C@@H](C(=O)OC)[C@@H](C(=O)OC)C[C@@]1(O)CN(S(=O)(=O)c1ccc(C)cc1)C2	-4.81% (inactive)	
CCN1CCN(Cc2ccc(NC(=O)c3ccc(C)c(NC(=O)c4ccno4)c3)cc2C(F)(F)F)CC1		inactive
Oc1c(N=NC(=S)Nc2ccccc2F)c2ccccc2n1Cc1ccc(F)cc1	11.3% (inactive)	
CCCN(CC)c1ncnc2[nH]ncc12	-85.4% (inactive)	
Cc1ccccc1-n1nc(C)c2cc(C(=O)NC3CC3)sc21	16.1% (inactive)	
Cc1ccc(N2C(=O)c3ccccc3C2Nc2cccnc2)nc1 (stereo not given)	10.4% (inactive)	
O=C(c1ccc(C#CC2(O)CCCCC2)cc1)N1CCN(C(c2ccccc2)c2ccccc2)CC1	-14.9% (inactive)	
COc1ccc(C(c2c(C)n(C)n(-c3ccccc3)c2=O)c2c(C)n(C)n(-c3ccccc3)c2=O)c(OC)c1OC	6.3% (inactive)	
Cc1ccccc1C(=O)NC(=S)Nc1ccc(N2CCN(C(=O)c3ccccc3)CC2)cc1	3.02% (inactive)	
COc1cccc(/C=N\NC(=O)c2ccc(C)nc2)c1	1.79% (inactive)	
O=C(N/N=C/c1c(O)ccc2ccccc12)c1cccnc1	-94.7% (inactive)	

Compound	activity change, negative = inhibition	outcome
CC(CN1CCCCC1)OC(=O)c1ccc2c(c1)OCO2 (stereo not given)	-1.2% (inactive)	
N=C1S/C(=C\c2ccccc2)C(=O)N1c1ccc(F)cc1	5.19% (inactive)	
CN(C)S(=O)(=O)c1cccc(NC(=O)c2n[nH]c(=O)c3ccccc23)c1	7.35% (inactive)	
CCOc1ccc(-c2cc(C(=O)N/N=C/c3ccc(O)cc3)c3ccccc3n2)cc1	112% (inactive)	
O=[N+]([O-])c1cccc(-c2ccc(/C=N/Nc3nc(N4CCCCC4)nc(N4CCCCC4)n3)o2)c1	41.5% (inactive)	
Cc1ccc(-c2cc(C(=O)N/N=C/C=C/c3ccco3)c3ccccc3n2)cc1C	79.6% (inactive)	
Cc1c(NC(=O)c2cc(-c3cccs3)nc3ccccc23)c(=O)n(-c2ccccc2)n1C	26.4% (inactive)	
O=C(COC(=O)c1ccc(S(=O)(=O)NCc2ccco2)cc1)Nc1ccc(Cl)cn1	12.5% (inactive)	
CCOC(=O)/C=C(\C)Sc1cc(=O)oc2ccccc12	-97.8% (inactive)	
COc1ccc([C@H]2N[C@]3(CCCN(Cc4ccco4)C3=O)[C@H]3C(=O)N(Cc4ccccc4)C(=O)[C@@H]23)cc1	0.261% (inactive)	
Cc1ccc(NC(=O)NNS(=O)(=O)c2ccc(Br)cc2)cc1	-10.6% (inactive)	
CCN(Cc1ccncc1)C(=O)CCc1ccccc1	29.2% (inactive)	
Cc1c(/C(O)=C2/C(=O)C(=O)N(CCN3CCOCC3)C2c2ccccn2)cnn1-c1ccccc1 (stereo not given)	0.373% (inactive)	
COC(=O)CCCC[C@@H]1SC[C@@H](NC(=O)OC)[C@@H]1NC(=O)OC	19.4% (inactive)	
CN=C1S/C(=C\c2ccc(O)c(Br)c2)C(=O)N1C	7.27% (inactive)	
C#CCN(C[C@@H]1[C@@H](OC(=O)NCC2CCCCC2)[C@@H](OC(=O)NCC2CCCCC2)Cn2c(=O)ccc(=O)n21)S(=O)(=O)c1ccc(C)cc1	-99.9% (inactive)	
O=C(NOCc1ccccc1)c1ccc(Cl)cc1Cl	-18% (inactive)	
S=C(NCC1CCCCC1)Nc1ccc(Oc2ccccc2)cc1	14.5% (inactive)	
COc1ccc(C(=O)CN(CCC(=O)O)S(=O)(=O)c2ccc([N+](=O)[O-])cc2)cc1	1.46% (inactive)	
CCN(CC(=O)NCc1ccc(F)cc1)CC(=O)Nc1cc(S(=O)(=O)N(C)C)ccc1C	-15.9% (inactive)	
O=C(Nc1ccc(N2CCOCC2)cc1)c1cn2ccccc2n1	-2.87% (inactive)	
